Test results from the supplement of paper PMC6555819.

Key:
Assay in all cases: PBM binding z-score (relative to random genomic background probes); higher = stronger binding; sequences stand for … in GC…GCGATTGACAGCGTAGAATGAAGG
[1] = tested on: FXR:RXRa (NR concentration 270 nM, RXRa partner concentration 90 nM)
How it was run: (§1)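 Each nuclear receptor dimer, without ligand, was incubated for 1 h on custom Agilent 4×180K protein-binding microarrays. Binding was detected with antibodies against each partner (one per run), and scanned fluorescence was regression-normalized. The binding z-scores are referenced to random human genomic background probes.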

[2] = tested on: LXRa:RXRa (NR concentration 270 nM, RXRa partner concentration 90 nM)
How it was run: as §1

[3] = tested on: LXRa homodimer (NR concentration 270 nM)
How it was run: as §1

[4] = tested on: LXRb:RXRa (NR concentration 270 nM, RXRa partner concentration 90 nM)
How it was run: as §1

[5] = tested on: LXRb homodimer (NR concentration 270 nM)
How it was run: as §1

[6] = tested on: PPARa:RXRa (NR concentration 270 nM, RXRa partner concentration 90 nM)
How it was run: as §1

[7] = tested on: PPARg:RXRa (NR concentration 180 nM, RXRa partner concentration 90 nM)
How it was run: as §1

[8] = tested on: PPARg:RXRa 270nM:90nM, anti-RXR (NR concentration 270 nM, RXRa partner concentration 90 nM)
How it was run: as §1

[9] = tested on: PPARg:RXRa 30nM:10nM, anti-RXR (NR concentration 30 nM, RXRa partner concentration 10 nM)
How it was run: as §1

[10] = tested on: PPARg:RXRa 90nM:30nM, anti-RXR (NR concentration 90 nM, RXRa partner concentration 30 nM)
How it was run: as §1

| Sequence | PBM binding z-score [1] | PBM binding z-score [2] | PBM binding z-score [3] | PBM binding z-score [4] | PBM binding z-score [5] | PBM binding z-score [6] | PBM binding z-score [7] | PBM binding z-score [8] | PBM binding z-score [9] | PBM binding z-score [10] |
| --- | --- | --- | --- | --- | --- | --- | --- | --- | --- | --- |
| ACTAGTTGGTCAGCTGAGGTCACCCACAATTCGG | 3.88 | 3.1 | 2.1 | 3.2 | 0.552 | 3.63 | 1.42 | 2.6 | 0.58 | 2.01 |
| TCTAGTTGGTCACGGAGGTGACACACGACGGGTA | 1.04 | 0.805 | -0.0469 | 0.335 | 0.00515 | 1.43 | 1.64 | 1.98 | 2.83 | 2.24 |
| GCTCGCAGGACAAGGTCAGAGCTTTGTCCGTAGA | 1.42 | 1.47 | -0.546 | 1.08 | -1.31 | 2.19 | -0.311 | 0.692 | -0.968 | -0.0202 |
| ATTACAGGGTCATCGTAGGCCAGAGTACGCACAG | 7.11 | 6.64 | 1.78 | 4.65 | 2.02 | 6.2 | 7.1 | 6.16 | 2.72 | 5.18 |
| ATCGAAAGGTCGAGGTGAGGATAGAGAAAGGGAA | 4.33 | 3.16 | 0.082 | 2.64 | 0.457 | 4.44 | 3.06 | 3.83 | 1.33 | 2.81 |
| CCTCGGAGTACAACAGGAGGTCAGAGCTGCCAGA | 0.85 | 1.93 | 1.79 | 1.35 | -0.438 | 1.92 | 0.371 | 0.479 | -0.324 | -0.0827 |
| GCTAGCAGGCCGTTTGGGTCACTCAATGACGGGC | 0.0511 | -0.392 | -0.828 | -0.0413 | -1.11 | 0.602 | -0.107 | -0.514 | -0.56 | -0.437 |
| CAGCCTAGGTCAGGGTCAGTATAGGAGGAACGTT | 3.28 | 2.28 | 0.154 | 2.3 | -0.746 | 3.73 | 2.37 | 2.52 | 0.577 | 1.52 |
| AGTCAAAGTTCTGGACGAGGTAACGTAAAGCACG | -0.243 | -0.501 | -0.429 | -0.322 | -0.689 | 0.00286 | 0.557 | 0.0282 | -0.285 | 0.00624 |
| AATCAAAGTTCATCTAGGTAACGTAAGATATGCT | 6.64 | 6.2 | 7.11 | 4.15 | 2.37 | 4.75 | 4.35 | 4.25 | 2.04 | 3.19 |
| ATCTCTAGGTAAAGATAGTTCAGTGATTGCAAAT | 0.768 | 3.86 | 0.679 | 1.04 | 0.794 | 0.72 | 0.511 | 0.72 | 0.406 | 0.607 |
| TCTAGTTGATCAAAGGTCACACACTCGAAATGCG | 5.64 | 5.85 | 3.84 | 5.63 | 1.9 | 5.8 | 7.89 | 7.86 | 7.94 | 8.62 |
| CCTATTAGCTGACCATAAGGGCAACCGAAGCTCG | 0.524 | 0.335 | 0.221 | 0.0745 | 0.36 | 0.273 | 0.333 | -0.0328 | -0.243 | -0.184 |
| TCTATTAGTGGAAGGGCAACCGACGAGTCCGTTT | 0.67 | 0.688 | 0.218 | 0.807 | 0.57 | 0.716 | 0.0931 | 1.91 | 3.26 | 2.56 |
| CCTTCTGGGCCACGAAAGGTCATTGATTCAGTGA | 4.23 | 5.51 | 4.66 | 4.55 | 0.628 | 4.97 | 3.74 | 4.4 | 1.82 | 3.94 |
| CCGACTGGGGCTAGGTTACCATAACGCACAGCCA | -0.553 | -0.225 | -0.483 | -0.184 | -0.938 | -0.107 | 0.784 | 0.0405 | -0.564 | -0.369 |
| GCTAGCAGTCCATTTGGGTCACTCAATGACGGGC | 0.123 | -0.125 | -0.706 | -0.0386 | -0.905 | 0.937 | 0.41 | 0.105 | -0.37 | -0.0818 |
| CCTCGGAGGACAACAGGAGGTCAGTGCTGCCAGA | 0.821 | 1.62 | 1.58 | 1.15 | -0.378 | 1.62 | 0.333 | 0.375 | -0.857 | -0.495 |
| CCGACTGGGGCATAAGGTTTCCATAAGCCAGCCC | 0.03 | -0.0633 | -0.565 | -0.536 | -1.41 | 0.26 | 1.11 | 1.75 | -0.0792 | 1.44 |
| CAAACTAGGTCAAGAGGTCAAGGTCCGCTTCCCG | 6.64 | 6.02 | 4.56 | 4.63 | 1.32 | 6.41 | 9.76 | 8.19 | 6.69 | 8.28 |
| ATAATGAGGTTAAGATCAGGGAAACAGAATACAT | 2.39 | 2.59 | 0.379 | 2.15 | 0.727 | 3.79 | 3.01 | 2.48 | 1.48 | 2.19 |
| CGAACTAGGTCATCCAGGACAGTGCATACATTGA | 4.36 | 2.32 | 0.87 | 2.15 | 0.0357 | 4.85 | 7.67 | 6.47 | 3.97 | 5.85 |

| Sequence | PBM binding z-score [1] | PBM binding z-score [2] | PBM binding z-score [3] | PBM binding z-score [4] | PBM binding z-score [5] | PBM binding z-score [6] | PBM binding z-score [7] | PBM binding z-score [8] | PBM binding z-score [9] | PBM binding z-score [10] |
| --- | --- | --- | --- | --- | --- | --- | --- | --- | --- | --- |
| CGTCCAAGGTCAAGGTCAGTGTAAGAGACTCGAA | 7.52 | 5.66 | 1.6 | 4.66 | 0.633 | 5.87 | 6.25 | 6.02 | 2.39 | 4.8 |
| CCTGCTAGGTCATGGTAAGCTAATCTACAGTATG | 3.82 | 2.46 | 0.0967 | 1.86 | -0.0761 | 3.64 | 2.48 | 2.64 | 0.993 | 1.66 |
| TCATATAGGTAAAGGTGTAAGTCGAACGATATGA | 0.564 | 0.266 | -0.224 | 0.356 | -0.187 | 1.81 | 3.01 | 3.83 | 4.04 | 4.1 |
| ATACCAGGGTGATCGTGAGGTCGTTGATACTAAC | 1.34 | 1.44 | 0.904 | 1.5 | 0.0794 | 1.82 | 0.781 | 0.722 | 0.104 | 0.486 |
| AGTCAAAGTTCACTATGTAACGTAAGATTCAGCT | 4.61 | 4.75 | 2.99 | 3.02 | 1.03 | 3.85 | 5.87 | 5.38 | 2.49 | 4.66 |
| TTTGCTAGGTCAGTTGGTCAGCTAACGAGCTGCC | 1.15 | 1.41 | 0.52 | 0.404 | 0.521 | 1.54 | 1.1 | 1.77 | -0.172 | 1.34 |
| ATCACTAGGTAAGACTCAGTTCAGTGAAGAACGC | 0.15 | 0.00987 | 0.227 | -0.0165 | 0.239 | 0.147 | 0.394 | 0.383 | 0.287 | 0.0779 |
| TCTAGTTGGTCACAGAGGTCACACACGACGGGTA | 4.73 | 4.98 | 3.92 | 4.46 | 1.51 | 4.84 | 4.45 | 5.18 | 4.12 | 5.26 |
| TCTCGGGGGACACGAAAGGTCAGAGCTCGACATC | 4.5 | 5.39 | 3.18 | 5.47 | 5.76 | 5.03 | 3.63 | 4.96 | 3.73 | 4.14 |
| CCTAGCAGGCCGGGGTCACTCAAGCATTTCGCTT | 4.66 | 3.63 | -0.0184 | 3.88 | -0.234 | 4.93 | 2.5 | 3.86 | 0.906 | 2.54 |
| CCTCGGAGGACAGCAGGTCAGAGCTGTCCGCTTT | 0.494 | 0.589 | -0.357 | -0.0868 | -0.729 | 0.521 | -0.863 | -0.393 | -1.22 | -1.04 |
| CATACAGGGTCAGCTAGGCCAAAGTAGGGACGGC | 4.83 | 3.04 | 0.0314 | 2.39 | 0.557 | 4.4 | 3.32 | 3.26 | 0.781 | 1.85 |
| CCTAGCAGGGCAGGGTCACTCAAGCATTTCGCTT | 2.68 | 2.17 | -0.361 | 2.12 | -1.22 | 3.32 | 1.4 | 2.37 | -0.0964 | 1.47 |
| ATATGTAGGCTACATCCGGGTCATTCAGGCTATG | 0.976 | 1.54 | 0.0787 | 1.85 | 0.425 | 3.62 | 3.08 | 2.77 | 1.13 | 1.85 |
| CAAACTAGGTCAAAGGTCCAAGTCGAGCCAACCA | 5.12 | 4.21 | 0.693 | 3.08 | 0.0587 | 6.27 | 12.8 | 10.1 | 12.4 | 12.2 |
| CAAACTAGGTCACCGGAAGGTCAAAGTCCGCATG | 6.27 | 6.15 | 5.16 | 5.46 | 1.59 | 6.16 | 9.5 | 7.87 | 5.79 | 7.49 |
| CTACCAAGGTGAACAAGGTCGTTAATTACTATTC | 1.3 | 1.23 | 0.268 | 1.86 | -0.284 | 2.61 | 1.07 | 1.5 | 0.266 | 1.15 |
| AGTCTAAGTTCATCTAGGTAACGTAAGATATGCT | 4.07 | 4.07 | 1.92 | 2.09 | 0.539 | 3.17 | 1.72 | 2.24 | 0.691 | 1.31 |
| ACATGTAGGTTACATCCGGGTCATTCAGGCTATG | 2.53 | 4.55 | 1.49 | 3.15 | 1.14 | 4.15 | 4.27 | 3.99 | 1.47 | 2.91 |
| CCTCGGAGGACTGAAGGTCAGAGCTGTCCGCTTT | 0.88 | 1.89 | 0.285 | 0.745 | -0.722 | 1.46 | -0.679 | 0.572 | -0.9 | -0.111 |
| GCAGACAGGTGAAACGCAGGTAACTCACGGTGGC | -0.0802 | 0.186 | -0.449 | -0.389 | -1.17 | 0.612 | 0.796 | -0.183 | -0.533 | -0.11 |
| CCGGCTAGGTCAATGGTCAGCTAAAGCAGCTCGC | 3.18 | 1.98 | -0.137 | 1.48 | -0.304 | 2.91 | 3.63 | 4.32 | 1.63 | 4.03 |
